The list is not random: actives were taken first. Their share in the collection is about 10%.
RORg inh: ROR gamma (mouse) transcription inhibition | Drosophila S2 Gal4-RORgamma UAS-luciferase reporter, 20 h | Potency, µM (titrated, usually from 53.6 µM), most hits filed as inhibitors | actives 5.4% (n = 310,000); also: nearly all actives have a fitted effect of over 60% in size
Target sequence (P51450 whole entry, looked up, the tested form may be a part): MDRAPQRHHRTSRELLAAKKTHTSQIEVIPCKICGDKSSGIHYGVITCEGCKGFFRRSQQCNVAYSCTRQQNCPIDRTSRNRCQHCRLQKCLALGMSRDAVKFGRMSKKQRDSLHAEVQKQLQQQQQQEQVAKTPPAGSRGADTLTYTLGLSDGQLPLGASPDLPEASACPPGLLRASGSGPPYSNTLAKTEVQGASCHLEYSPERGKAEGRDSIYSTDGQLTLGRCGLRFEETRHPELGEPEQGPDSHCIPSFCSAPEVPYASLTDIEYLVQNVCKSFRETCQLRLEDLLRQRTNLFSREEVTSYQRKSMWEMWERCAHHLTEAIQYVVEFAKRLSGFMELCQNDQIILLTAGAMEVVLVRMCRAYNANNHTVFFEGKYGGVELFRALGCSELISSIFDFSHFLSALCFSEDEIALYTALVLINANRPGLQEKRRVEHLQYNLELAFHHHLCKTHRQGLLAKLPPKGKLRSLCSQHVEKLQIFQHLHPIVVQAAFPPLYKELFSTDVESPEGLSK
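ROR gamma transcriptional activity was tracked as Gal4-UAS luciferase output in stably transfected Drosophila Schneider cells, with compound added 1 hr before 700 uM copper sulfate induction and a 20 hr ambient-temperature incubation.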
ELG1 repair inh: inhibitors of ELG1-dependent DNA repair in HEK293T cells; HEK293T ELG1-luciferase reporter, luminescence, 16 h; DNA damage induced by 5-fluorouridine; Potency, µM (doses to about 46.1 µM), actives largely listed as inhibitors; actives 2.3% (n = 330,000); AID 504467; also: nearly all actives have a fitted effect of over 55% in size
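DMSO vehicle served as the neutral condition. Each well held 2,000 cells given 5-fluorouridine plus compound; after 16 hr at 37 °C/5% CO2, ONE-Glo was added and luciferase measured 30 min later.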
MCF10A rereplic: DNA re-replication induction in MCF 10a cells. actives 2.9% (n = 350,000). MCF 10A DNA re-replication, Hoechst nuclear intensity, 48 h. Potency, µM (highest dose often 46.1 µM), usual class: activators; also: nearly all actives have a fitted effect of over 50% in size
Gal4-VP16 FLuc: counter-screen for ROR gamma inhibitors: Gal4-VP16 reporter | Potency, µM (doses to about 53.6 µM), usual class: inhibitors | Drosophila S2 Gal4-VP16 UAS-luciferase, luminescence, 20 h | actives 3.5% (n = 310,000);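 also: Gal4-VP16 expression switched on by copper sulfate through the metallothionein promoter; nearly all actives have a fitted effect of over 50% in size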
SW480 rerep: DNA re-replication induction in SW480 cells | SW480 DNA re-replication, Hoechst DNA content imaging, 48 h | Potency, µM (highest dose often 46.1 µM), actives largely listed as activators | actives 1.8% (n = 340,000) | AID 624297; also: nearly all actives have a fitted effect of over 55% in size
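Compounds, transferred as 23 nL by pin tool, were incubated with cells for 48 hr; DNA content per nucleus was then quantified by Hoechst staining and fluorescence plate imaging.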
Of the large screens only hits and unclear results are named; the others gave an inactive call. Calls follow the shape of the dose curve; as a rule, active = well fitted curve in the direction sought with a large enough effect; inconclusive = small, poorly fitted or top-dose-only effect, or another doubt; inactive = no such curve, though single readings can be large; an effect the other way counts as inactive or inconclusive.

C=CCC1(CC=C)CCCN1C(=O)Cn1nnnc1CN(C)C(C)C	none
CCOc1ccc(/C=C2/Sc3ccc(C(=O)N4CCOCC4)cc3N(C)C2=O)cc1OC	ELG1 repair inh 8.2µM, MCF10A rereplic inconclusive, SW480 rerep inconclusive
CNc1nnc(SCC(=O)c2c(N)n(C3CC3)c(=O)[nH]c2=O)s1	none (no result: RORg inh, Gal4-VP16 FLuc)
O=C(O)C(Cc1ccccc1)NC(=O)C(c1ccccc1)c1ccccc1 (centres undefined)	MCF10A rereplic inconclusive
Cc1ccccc1NC(=O)N1CCCC(c2nc(-c3ccc(C(C)C)cc3)no2)C1 (centres undefined)	ELG1 repair inh inconclusive, MCF10A rereplic 14.6µM, Gal4-VP16 FLuc inconclusive
COc1ccc(NC(=O)c2cc(-c3ccc(C)c(C)c3O)n[nH]2)cc1Cl	ELG1 repair inh inconclusive, MCF10A rereplic 18µM, SW480 rerep inconclusive
Cc1nc(SCC(=O)c2c(N)n(C3CC3)c(=O)[nH]c2=O)[nH]c(=O)c1CCO	none (no result: RORg inh, Gal4-VP16 FLuc)
Cc1ccc(OCCCC(=O)Nc2nc3ccccc3[nH]2)cc1	RORg inh 6.31µM
COc1ccccc1C(=O)N1CCN(c2cccc(C(F)(F)F)c2)CC1	ELG1 repair inh inconclusive, MCF10A rereplic 11µM, SW480 rerep 23µM
Cc1ccc(C2=N/C(=C\c3cccs3)C(=O)N2Nc2ccccc2)cc1	ELG1 repair inh 15µM
CCn1c(-c2cc(-c3cc(OC)ccc3OC)nc3ccccc23)n[nH]c1=S	RORg inh 8.9µM, ELG1 repair inh 6.5µM
CC1CCc2sc(C(=O)N3CCN(c4ncccn4)CC3)cc2C1 (centres undefined)	none (no result: RORg inh, ELG1 repair inh, Gal4-VP16 FLuc)
O=c1[nH]c(=S)[nH]c2nccnc12	none (no result: RORg inh, ELG1 repair inh, Gal4-VP16 FLuc)
CCC(=O)N(CC)C1=C(O)c2ccccc2C(=O)C1=O	RORg inh inconclusive, MCF10A rereplic inconclusive, Gal4-VP16 FLuc inconclusive, SW480 rerep inconclusive
CCC1CCCCN1CCN1C(=O)C2C(C(=O)Nc3ccc(OC)cc3)C3C=CC2(O3)C1C(=O)NC1CCCCC1 (centres undefined)	ELG1 repair inh inconclusive, MCF10A rereplic 9.2µM
Cc1cccc2c1-c1sc(C(=O)N3CCCCC3)cc1CO2	RORg inh 10µM, ELG1 repair inh inconclusive, Gal4-VP16 FLuc inconclusive, SW480 rerep inconclusive
Cc1cc(=O)[nH]c(SCCCOc2ccccc2Cl)n1	MCF10A rereplic inconclusive, Gal4-VP16 FLuc inconclusive
Cc1ccccc1CSCC(=O)N/N=C/c1cccs1	RORg inh 18µM
O=C(OCc1cccc(C(F)(F)F)c1)c1ccc[nH]c1=O	none
O=[N+]([O-])c1cc(C(F)(F)F)cc([N+](=O)[O-])c1NCCNC(=S)Nc1cccc(F)c1	RORg inh inconclusive
COc1cc(/C=C/C(=O)O)cc(S(=O)(=O)Nc2cccc(SC)c2)c1OC	RORg inh inconclusive (no result: SW480 rerep)
O=C(Nc1nccs1)c1cc(-c2ccccn2)nc2c(Cl)cccc12	RORg inh 5.01µM, Gal4-VP16 FLuc 6.31µM
CC(=O)Nc1ccc(N=Cc2nc(-c3ccc(C)cc3)oc2O)cc1	ELG1 repair inh inconclusive
Cn1nc(-c2ccc(C(=O)Nc3ccc(F)cc3)cc2)c2ccccc2c1=O	RORg inh inconclusive, ELG1 repair inh 7.3µM, Gal4-VP16 FLuc inconclusive
O=c1[nH]c(=S)[nH]c2sc3c(c12)CCCCCC3	RORg inh 14µM, MCF10A rereplic inconclusive, Gal4-VP16 FLuc inconclusive
COc1ccc(C2CC(c3cccs3)=NN2C(=S)Nc2ccccc2)cc1OC (centres undefined)	none
CC(C)=CC(=O)OCC(=O)Nc1ccc(SC(F)F)cc1	none
CCC(=O)N1N=C2CC(C)(C)OCC2C1c1ccccc1 (centres undefined)	none
Cc1ccc(NC(=O)c2ccc(OCc3c(C)noc3C)cc2)cc1C	ELG1 repair inh 10µM (no result: RORg inh, Gal4-VP16 FLuc)
CCNC(=S)N/N=C/c1c(Cl)cccc1Cl	RORg inh 2.5µM, Gal4-VP16 FLuc 2.8µM
Cc1ccc2nc(/N=C(\N)NC(=O)NC3CCCCC3)nc(C)c2c1	MCF10A rereplic inconclusive, Gal4-VP16 FLuc 7.1µM, SW480 rerep inconclusive
S=C(Nc1ccc(Oc2ccccc2)cc1)N1CCN(c2ccccn2)CC1	RORg inh 11µM, ELG1 repair inh inconclusive, Gal4-VP16 FLuc inconclusive
Cc1ccc(Cl)c(OC(=O)c2ccc(N3CCOCC3)c([N+](=O)[O-])c2)c1	RORg inh inconclusive, Gal4-VP16 FLuc inconclusive
CSc1cccc(NC(=S)N(CCCN2CCCC2)Cc2cccn2Cc2ccc(Cl)cc2)c1	RORg inh 13µM, MCF10A rereplic 21µM, SW480 rerep inconclusive

High-throughput results as filed in PubChem BioAssay.
